Reference: PubChem BioAssay (EPA / NIEHS)
Results filed as inconclusive are left out. Activity calls are given as the source filed them. How the source made its calls: active means hit-call score of the fitted dose curve at least 0.9, where 1 is the maximum; inconclusive means response in the unintended direction; inactive means score below 0.9.

Read-out: Glyceraldehyde-3-phosphate dehydrogenase (Homo sapiens) (UniProt P04406)
Test: CLD_GAPDH_6hr: CellzDirect (CLD) Gene Expression Assay for Baseline Control (Glyceraldehyde 3-phosphate dehydrogenase) at 6 hours (AID 2283681)
Procedure: CLD_6hr is a cell-based, multiplexed-readout assay that uses hepatocyte, a human liver primary cell, with measurements taken at 6 hours after chemical dosing in a 96-well plate.CLD_GAPDH_6hr is one of 16 assay component(s) measured or calculated from the CLD_6hr assay. It is designed to make measurements of mRNA induction, a form of inducible reporter, as detected with chemiluminescence signals by Quantitative Nuclease Protection Assay (qNPA) technology.Data from the assay component CLD_GAPDH_6hr was analyzed at the endpoint, CLD_GAPDH_6hr, in the positive analysis fitting direction relative to DMSO as the negative control and baseline of activity. Using a type of inducible reporter, gain-of-signal activity can be used to understand changes in the reporter gene as they relate to the gene GAPDH. Furthermore, this assay endpoint can be referred to as a secondary readout, because this assay has produced multiple assay endpoints where this one serves a background control function. To generalize the intended target to other relatable targets, this assay endpoint is annotated to the background measurement intended target family, where subfamily is baseline control.
Human hepatocyte cultures were treated daily for two consecutive days with fresh dosing solutions containing appropriate concentrations of the 320 ToxCast chemicals (chemical identities were blinded to CellzDirect and other ToxCast collaborators), vehicle control (0.2% DMSO), and positive control inducers as summarized in Table 1. Due to the large number of treatment groups and chemicals examined, the ToxCast chemicals were divided into two groups (spanning two independent cultures of hepatocytes from separate donor preparations (Hu778: ToxCast plates 1 and 2; Hu776: ToxCast plates 3 and 4). Each preparation of human hepatocyte cultures was treated with respective vehicle control, medium only control, set of six positive controls/reference chemicals for the five hepatic receptor pathways, and a subset of eight of the ToxCast chemicals (indoxacarb, pyrithiobac-sodium, norflurazon, cyhalofop-butyl, methomyl, thiram, acetochlor, and propiconazole). These replicate data, coupled with internal replicates designed within the blinded ToxCast chemical library, provided additional data to evaluate interindividual differences between hepatocyte preparations and their potential impact on chemical profiles.Cell morphology and integrity were evaluated using phase-contrast microscopy as an indicator of hepatocyte cell health (Tyson & Green, 1987). Cultures for each treatment group (i.e., media, vehicle [0.2% DMSO], positive control inducers [multiple concentrations], and the ToxCast chemicals [multiple concentrations]) were observed and cell morphology was assessed relative to vehicle control cultures at each harvest time point (0, 6, 24, or 48 h). […] Images were evaluated at the conclusion of the study to assess changes in cell integrity and account for the effects of chemical exposure on uncharacteristic changes in concentration-dependent gene expression profiles. The results from these determinations of apparent cytotoxicity were annotated (yes/no) alongside the corresponding qNPA data for reference.At the conclusion of each treatment period, hepatocyte cultures (96-well) were washed with 1 volume of HBSS, lysed by addition of 25 ul ArrayPlate lysis buffer (HTG, Tucson, AZ), and 70 ul/well of Denaturation Oil, denatured by incubation at 95C for 10 min, and frozen at approximately -70C until analysis by nuclease protection assay (qNPA) (Roberts et al., 2007). For qNPA analysis, cell lysates were thawed at 50C for approximately 30 min, qNPA probes were added, and samples were incubated at 95C for 10 min to begin the detection process by denaturing the target RNA, dissociating the duplexes and secondary structure hybridization. At the conclusion of the hybridization period, S1 nuclease reagent was added to each sample to digest all nonprotected nucleotides at 50C for 60-90 min. […]

Chain of Glyceraldehyde-3-phosphate dehydrogenase (Homo sapiens) (P04406 whole entry, looked up): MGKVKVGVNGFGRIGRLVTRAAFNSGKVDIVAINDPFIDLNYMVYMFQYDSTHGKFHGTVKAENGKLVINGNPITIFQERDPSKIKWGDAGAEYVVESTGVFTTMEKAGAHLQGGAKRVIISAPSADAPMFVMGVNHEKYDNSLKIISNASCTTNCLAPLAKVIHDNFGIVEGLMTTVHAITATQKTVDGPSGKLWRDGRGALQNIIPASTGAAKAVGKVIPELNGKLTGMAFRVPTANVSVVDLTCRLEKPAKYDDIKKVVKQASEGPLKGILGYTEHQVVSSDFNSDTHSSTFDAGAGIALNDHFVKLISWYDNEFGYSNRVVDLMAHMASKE

How did the outcome turn out when `OC(c1ccc(Cl)cc1)(c1cncnc1)c1ccccc1Cl` (centres undefined) was run?
Its outcome is “inactive”.

With `CC(Oc1ccc(Cl)cc1Cl)C(=O)O` (centres undefined) as the compound, how does the outcome read?
The outcome was “inactive”.

How did the outcome turn out when `C=CC1(C)OC(=O)N(c2cc(Cl)cc(Cl)c2)C1=O` (centres undefined) was run?
The outcome was “inactive”.

How did the outcome turn out when `CNC(=O)ON=CC(C)(C)SC` was run?
Its outcome is “inactive”.

For `CCON=C(CC)C1=C(O)CC(c2c(C)cc(C)cc2C)CC1=O` (centres undefined), which outcome is on record?
The outcome was “inactive”.

Which outcome does the source give for `C=CCC1=C(C)[C@@H](OC(=O)[C@@H]2[C@@H](C=C(C)C)C2(C)C)CC1=O` here?
Its outcome is “inactive”.

`CCCCNC(=O)OCC#CI` was tested. Which outcome did it give?
The outcome was “inactive”.

How did the outcome turn out when `COC(=O)C=C(C)OP(=O)(OC)OC` was run?
Its outcome is “inactive”.

Which outcome does the source give for `CCNc1nc(Cl)nc(NC(C)C)n1` here?
The outcome was “inactive”.

Which outcome does the source give for `CCNc1nc(Cl)nc(NCC)n1` here?
Its outcome is “inactive”.

How did the outcome turn out when `CCOC(=O)C(Cl)Cc1cc(-n2nc(C)n(C(F)F)c2=O)c(F)cc1Cl` (centres undefined) was run?
The outcome was “inactive”.

Which outcome does the source give for `CO/C=C(/C(=O)OC)c1ccccc1Oc1cc(Oc2ccccc2C#N)ncn1` here?
The outcome was “inactive”.

How did the outcome turn out when `Cc1cc(Cl)ccc1OCC(=O)O` was run?
Its outcome is “inactive”.

How did the outcome turn out when `CCCCOC(=O)c1ccccc1C(=O)OCCCC` was run?
Its outcome is “inactive”.

How did the outcome turn out when `COc1nc(C)nc(NC(=O)NS(=O)(=O)c2ccccc2CCC(F)(F)F)n1` was run?
Its outcome is “inactive”.

`N#Cc1nn(-c2c(Cl)cc(C(F)(F)F)cc2Cl)c(N)c1S(=O)C(F)(F)F` (centres undefined) was tested. Which outcome did it give?
Its outcome is “inactive”.

How did the outcome turn out when `CCCCNC(=O)n1c(NC(=O)OC)nc2ccccc21` was run?
Its outcome is “inactive”.

How did the outcome turn out when `CNC(=S)S` was run?
The outcome was “inactive”.

With `Cc1ccc(-c2c(Cl)nc(C#N)n2S(=O)(=O)N(C)C)cc1` as the compound, how does the outcome read?
The outcome was “inactive”.

With `N#Cc1cc(Br)c(O)c(Br)c1` as the compound, how does the outcome read?
Its outcome is “inactive”.

How did the outcome turn out when `CC(C)(C)c1ccc(CSc2cnn(C(C)(C)C)c(=O)c2Cl)cc1` was run?
Its outcome is “inactive”.

For `CCCCC(CC)COC(=O)c1ccccc1C(=O)OCC(CC)CCCC` (centres undefined), which outcome is on record?
Its outcome is “inactive”.

How did the outcome turn out when `CC(C)Oc1cc(-n2nc(C(C)(C)C)oc2=O)c(Cl)cc1Cl` was run?
Its outcome is “inactive”.

With `O=C(O)COc1nc(Cl)c(Cl)cc1Cl` as the compound, how does the outcome read?
The outcome was “inactive”.

With `CC1COC(Cn2cncn2)(c2ccc(Oc3ccc(Cl)cc3)cc2Cl)O1` (centres undefined) as the compound, how does the outcome read?
Its outcome is “inactive”.

Which outcome does the source give for `CS/C(C)=N/OC(=O)N(C)SN(C)C(=O)O/N=C(\C)SC` here?
Its outcome is “inactive”.

`CN(C)C(=S)SSC(=S)N(C)C` was tested. Which outcome did it give?
The outcome was “inactive”.

`Cc1c(F)c(F)c(COC(=O)C2C(/C=C(\Cl)C(F)(F)F)C2(C)C)c(F)c1F` (centres undefined) was tested. Which outcome did it give?
The outcome was “inactive”.

How did the outcome turn out when `COc1nc(NC(C)C)nc(NC(C)C)n1` was run?
The outcome was “inactive”.

`Oc1ccccc1-c1ccccc1` was tested. Which outcome did it give?
The outcome was “inactive”.

For `COC(=O)N(OC)c1ccccc1COc1ccn(-c2ccc(Cl)cc2)n1`, which outcome is on record?
The outcome was “inactive”.

`CC(C)C1(C)N=C(c2nc3ccccc3cc2C(=O)O)NC1=O` (centres undefined) was tested. Which outcome did it give?
The outcome was “inactive”.

With `COc1nc(C)nc(NC(=O)NS(=O)(=O)c2ccccc2Cl)n1` as the compound, how does the outcome read?
Its outcome is “inactive”.

How did the outcome turn out when `COC(=O)C(C)Oc1ccc(Oc2ccc(Cl)cc2Cl)cc1` (centres undefined) was run?
Its outcome is “inactive”.

With `O=C(Nc1ccccc1)Nc1ccnc(Cl)c1` as the compound, how does the outcome read?
The outcome was “inactive”.

For `CCOC(=O)CC(SP(=S)(OC)OC)C(=O)OCC` (centres undefined), which outcome is on record?
The outcome was “inactive”.

Which outcome does the source give for `COP(=S)(OC)Oc1nc(Cl)c(Cl)cc1Cl` here?
The outcome was “inactive”.

`CCOc1cc(Oc2ccc(C(F)(F)F)cc2Cl)ccc1[N+](=O)[O-]` was tested. Which outcome did it give?
The outcome was “inactive”.

Which outcome does the source give for `O=C(O)c1nc(Cl)ccc1Cl` here?
Its outcome is “inactive”.
